Screens deposited in PubChem BioAssay by National Center for Advancing Translational Sciences (NCATS).
A selection: hits, their analogues and other compounds. The true share with any hit is near 12%.
BAZ2B inh = blocks human BAZ2B; Q9UIF8; AlphaScreen BAZ2B-H3K14Ac peptide displacement; Potency, µM (titrated, usually from 114 µM), actives largely listed as inhibitors; 360,000 compounds, 4.4% hits; AID 504333; further: nearly all actives have a fitted effect of over 60% in size
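BAZ2B (50 nM) with biotin-H3(5-23)K14Ac peptide (50 nM) in PBS pH 7.4, 0.01% Tween-20, preformed 30 min, then compound 30 min at room temperature; top concentration 110uM. AlphaScreen streptavidin donor/nickel chelate acceptor beads (10 ug/mL final), 20 min dark, signal read.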
HP1b chromo inh = blocks HP1-beta chromodomain binding to methylated histone tails; 390,000 compounds, 0.56% hits; AlphaScreen HP1-beta / biotin-H3K9me3 peptide binding; AID 540317; P83916; Potency, µM (doses to about 114 µM), hits mostly inhibitors; further: nearly all actives have a fitted effect of over 70% in size
Target sequence (P83916 whole entry, looked up): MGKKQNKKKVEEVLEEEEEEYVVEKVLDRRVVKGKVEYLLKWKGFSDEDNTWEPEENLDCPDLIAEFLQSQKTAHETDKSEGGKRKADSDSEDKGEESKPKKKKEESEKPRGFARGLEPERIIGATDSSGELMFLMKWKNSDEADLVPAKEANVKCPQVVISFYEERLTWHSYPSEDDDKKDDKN
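AlphaScreen: HP1-beta (50 nM) preformed 30 min with biotin-H3(1-18)K9me3 peptide (50 nM) in PBS pH 7.4, 0.01% Tween-20. Compound added for 30 min at RT, then streptavidin donor/nickel chelate acceptor beads (10 ug/mL) for 30 min.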
G9a block = inhibitors of human histone lysine methyltransferase G9a; 350,000 compounds, 8.8% hits; Q96KQ7; Potency, µM (highest dose often 102 µM), actives largely listed as inhibitors; AID 504332; G9a H3K9 monomethylation, AlphaScreen, 2 h; further: nearly all actives have a fitted effect of over 75% in size
Target sequence (Q96KQ7 913-1193 limits assumed): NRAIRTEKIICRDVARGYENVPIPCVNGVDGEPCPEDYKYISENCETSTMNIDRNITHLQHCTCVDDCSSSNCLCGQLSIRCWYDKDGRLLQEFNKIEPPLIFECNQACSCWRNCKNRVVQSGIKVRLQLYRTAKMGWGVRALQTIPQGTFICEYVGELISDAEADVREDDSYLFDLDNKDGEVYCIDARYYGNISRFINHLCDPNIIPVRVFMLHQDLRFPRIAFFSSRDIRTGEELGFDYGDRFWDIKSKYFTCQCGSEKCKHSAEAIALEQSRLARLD
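G9a (20 nM) was preincubated 15 min with compound, then reacted 2 h at room temperature with 500 nM biotin-H3K9 peptide and 20 µM SAM. Monomethyl-H3K9 detected by AlphaScreen using anti-H3K9me1 antibody.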
JMJD2A Tudor = inhibitors of human JMJD2A Tudor domain; Potency, µM (doses to about 114 µM), actives largely listed as inhibitors; 390,000 compounds, 4.4% hits; AlphaScreen JMJD2A-Tudor / H3K4me3 peptide binding; O75164; further: nearly all actives have a fitted effect of over 50% in size
Sfp PPTase inh = Sfp phosphopantetheinyl transferase inhibition; AID 1490; 310,000 compounds, 3.5% hits; Biochemical Sfp PPTase activity, qHTS; Potency, µM, actives largely listed as inhibitors;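 further: the enzyme is Sfp with the accession as filed and its product quenches rhodamine fluorescence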
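Sfp 15 nM + cpd, 15 min RT; start w/ rhodamine-CoA 5 uM, BHQ-2-YbbR 12.5 uM (final); 50 mM Hepes pH 7.6, 10 mM MgCl2, 0.01% NP-40, 0.01% BSA; read 525/598 nm at 0 and 30 min.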
Each line names hits and unclear results; the compound was inactive in the other large screens. The call rests on the fitted dose curve; in most records, active means well fitted curve in the direction sought with a large enough effect; inconclusive means small, poorly fitted or top-dose-only effect, or another doubt; inactive means no such curve, though single readings can be large; an effect the other way counts as inactive or inconclusive.

COc1ccc2nc(C)cc(N3CCC(C(N)=O)CC3)c2c1	none
NC(=O)CN1CCCN(S(=O)(=O)c2ccc(Br)cc2)CC1	G9a block inconclusive
CCCSc1nnc(-c2cnn(-c3ccccc3)c2-n2cccc2)n1C	G9a block 13µM
CCCCN(Cc1cc2cc(C)ccc2[nH]c1=O)C(=O)c1ccccn1	none
COc1ccc(C)cc1NC(=O)CNC(=O)[C@@H]1Cc2ccccc2CN1	G9a block 45µM
CCn1c2ccccc2c2cc(NC(=O)c3cc(C)on3)ccc21	BAZ2B inh inconclusive
Cc1ccc(S(=O)(=O)CNC(=S)c2cccc(Cl)c2)cc1	G9a block inconclusive
Cc1cc(C)n2nc(SCC(=O)N/N=C/c3cccc(Br)c3)nc2n1	none
COc1ccc(Nc2c(-c3ccc(C)o3)nc3cc(C)ccn23)cc1	BAZ2B inh inconclusive, G9a block 16µM, JMJD2A Tudor inconclusive (no result: Sfp PPTase inh)
O=C(Nc1ccc(Cl)c(Cl)c1)N1CCOCC1	none
O=C(NCCCn1ccnc1)C(=O)NCC1OCCCN1S(=O)(=O)c1ccc(F)cc1 (configuration not stated)	BAZ2B inh 50µM
CCOc1ccc(NC(=O)CN(C)C(=O)c2cc(-c3ccco3)nc3ccccc23)cc1OCC	none (no result: BAZ2B inh, G9a block, Sfp PPTase inh)
OCCOc1ccc(C2=NCCO2)cc1	none
Cc1cccc(OCCn2ccnc2)c1	G9a block inconclusive
O=C1C(=O)N(Cc2cccc([N+](=O)[O-])c2)c2ccccc21	none
OC(COc1ccc2c(c1)OCO2)CN1CCN(c2ccccc2)CC1 (configuration not stated)	G9a block 50.1µM, JMJD2A Tudor inconclusive, Sfp PPTase inh inconclusive
CCSc1nc(C2CC2)cc(-c2cccs2)c1C#N	none
COc1cc2c(cc1OC)C1=C(C#N)CN(C3CCCCC3)CN1CC2	BAZ2B inh inconclusive, G9a block 45µM, JMJD2A Tudor inconclusive
COc1ccc(-n2nc(C(=O)NCC(=O)NCCCN3CC(C)CC(C)C3)c3ccccc3c2=O)cc1Cl (configuration not stated)	none
Cc1sc(NC(=O)Cn2nc(C(F)(F)F)cc2C)c(C(=O)OC(C)C)c1C	none
CN(C)Cc1cccc([N+](=O)[O-])c1O	G9a block 50µM
COc1ccc(NC(=O)Cn2cc(S(=O)(=O)Cc3ccc(F)cc3)c3ccccc32)cc1OC	BAZ2B inh inconclusive, JMJD2A Tudor inconclusive (no result: Sfp PPTase inh)
CS(=O)(=O)CCC(C(=O)n1nnc2ccccc21)N1C(=O)c2ccccc2C1=O (configuration not stated)	none
O=[N+]([O-])c1cc(/C=N\Nc2nccs2)ccc1O	BAZ2B inh 4µM, Sfp PPTase inh 14µM (no result: HP1b chromo inh, JMJD2A Tudor)
COc1ccc(C(=O)/C=C/c2cn(CC(O)CN3CCOCC3)c3ccccc23)cc1 (configuration not stated)	BAZ2B inh inconclusive, G9a block 45µM
CSc1nc(O)c(C(c2ccc(C)cc2)c2c(O)nc(SC)[nH]c2=O)c(=O)[nH]1	G9a block 39.8µM
COc1cccc(NC(=O)C2CCN(S(=O)(=O)c3ccc4[nH]c5c(c4c3)CCCCC5)CC2)c1	none (no result: Sfp PPTase inh)
COCCn1c(-c2ccc(OC)cc2)cnc1SCC(=O)Nc1cc(C)on1	G9a block 79µM
O=C1CN(C(=O)CSc2nc3ccccc3n2CCc2ccccc2)c2ccccc2N1	G9a block 10µM
COc1ccc(CN2CCN(Cc3ccccc3C(F)(F)F)CC2)c(OC)c1	BAZ2B inh 28µM, HP1b chromo inh 28µM, G9a block 45µM, JMJD2A Tudor 1.6µM, Sfp PPTase inh inconclusive
COc1cc(/C=C2/C(=N)N3C(=NC2=O)SN=C3S(C)(=O)=O)ccc1OS(=O)(=O)c1ccc(C)cc1	BAZ2B inh inconclusive, G9a block inconclusive, JMJD2A Tudor 56µM
CCCCNC(=O)CSc1nc2cc3c(cc2c(=O)n1CCCCCC(=O)NCc1ccc(OC)cc1)OCO3	none (no result: Sfp PPTase inh)
Cc1ccc(N(CCC(=O)N2CCOCC2)S(=O)(=O)c2ccccc2)cc1	G9a block 0.708µM (no result: Sfp PPTase inh)
O=C(Nc1ccccc1)N(CCCN1CCOCC1)Cc1cccs1	none
COc1ccc([N+](=O)[O-])cc1Nc1c2ccccc2nc2ccccc12	none
O=C(c1ccc2ccccc2n1)N1CCN(c2ccccc2)CC1	none
c1ccc(-n2nc3c(ccc4cnnc43)[nH]2)cc1	BAZ2B inh 50.1µM, G9a block 17.8µM
COC(=O)c1sc(=S)sc1C(=O)OC	HP1b chromo inh inconclusive, G9a block 28.2µM, JMJD2A Tudor inconclusive
CCOC(=O)C1CCN(Cc2cc(C(C)(C)C)c(O)c(C(C)(C)C)c2)CC1	G9a block 56.2µM, Sfp PPTase inh inconclusive
COc1ccccc1S(=O)(=O)Cc1ccc(C(=O)NCCN2CCCCCC2)o1	G9a block 50.1µM
O=C1NC(=Nc2ccc(F)cc2)CS1	G9a block 31.6µM, Sfp PPTase inh 56.2µM
COc1ccc(C2C(C(=O)c3sc(C)nc3C)=C(O)C(=O)N2CCN2CCOCC2)cc1 (configuration not stated)	G9a block inconclusive, JMJD2A Tudor 50.1µM
Cc1cccc(Oc2nc(-c3ccccc3)cc(C)c2S(C)(=O)=O)c1C	none
CCCN(CC(=O)Nc1ccccc1C)C(=O)c1ccc2ccccc2n1	none (no result: Sfp PPTase inh)
COc1ccc(NCCC(O)c2ccc(Cl)cc2)cc1 (configuration not stated)	BAZ2B inh 44.7µM, HP1b chromo inh inconclusive, G9a block inconclusive, JMJD2A Tudor 56.2µM
COC(=O)c1ccc(CSc2nc3ccc(S(=O)(=O)N4CCOCC4)cc3[nH]2)cc1	G9a block 14µM
CCCc1[nH][nH]c(=O)c1C(c1cccc(Cl)c1)C(C#N)C#N (configuration not stated)	BAZ2B inh inconclusive, G9a block 79µM
Cc1cc(C)cc(OCCn2ccnc2)c1	none
CC(=O)c1cccc(NC(=O)C(C)n2c(=O)cc(C)c3c(C)nn(-c4ccccc4)c32)c1 (configuration not stated)	none (no result: Sfp PPTase inh)
CCOCCCNC(=S)Nc1ccc2nc(N3CCCC3)cc(C)c2c1	G9a block inconclusive
Nc1ccc(Nc2ccc([N+](=O)[O-])cc2[N+](=O)[O-])cc1	BAZ2B inh 28µM, HP1b chromo inh inconclusive, G9a block 45µM, JMJD2A Tudor inconclusive
CCOC(=O)Cc1csc(NC(=O)NC2(C(F)(F)F)Oc3ccc(Cl)cc3O2)n1 (configuration not stated)	G9a block 25µM, JMJD2A Tudor inconclusive, Sfp PPTase inh 56µM
CCOc1ccc(/C=C/C2=Cc3c(sc(NC(=O)CSc4n[nH]c(N)n4)c3C#N)C(C)(C)C2)cc1	BAZ2B inh 39.8µM, G9a block inconclusive, JMJD2A Tudor inconclusive, Sfp PPTase inh 39.8µM
O=C(c1ccc2ccccc2c1)C1CCCN(C(=O)CN2C(=O)CSC2=O)C1 (configuration not stated)	none (no result: G9a block)
CN(C)CCNc1oc(COc2ccc(Cl)cc2Cl)nc1C#N	none (no result: G9a block)
